Values joined by “and” are separate entries in the source; they are usually repeats but may differ in a detail not shown here. Equal values may be shown once. Results filed as inconclusive are left out. Active and inactive are the calls of the source. Unless noted, calls come from the whole dose curve; as a rule, active = well fitted curve in either direction with a large enough effect (not every such curve was filed as active); inconclusive = small, poorly fitted or top-dose-only effect, or another doubt; inactive = flat fitted curve, though single readings scatter.
assay: Cell Viability - MRC5 (AID 434; calls by dose curve;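 note: potency is the fitted concentration of half-maximal effect; cells exposed to compound for 40 hours at 37 °C; potency reflects cytotoxicity seen as loss of intracellular ATP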); settings: MRC5 lung fibroblast viability, qHTS
How it was run: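 MRC5 normal human lung fibroblasts (1500/well) were treated with compounds for 40 hr at 37 °C in complete medium, and viable cells were measured as intracellular ATP by CellTiter-Glo luminescence. AC50 came from Hill fits, normalized to DMSO and 100 uM tamoxifen.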

SMILES | Potency
NCCNCCNCCNCCN | > 92 µM (inactive)
CC12CCC(CC1)C(C)(C)O2 | > 92 µM (inactive)
Cc1c(O)cccc1C(=O)N[C@@H](CSc1ccccc1)[C@H](O)CN1C[C@H]2CCCC[C@H]2C[C@H]1C(=O)NC(C)(C)C | 31.7 µM (active)
Oc1cccc(O)c1 | > 92 µM (inactive)
CC1(C)[C@@H]2CC[C@@]1(C)C(=O)C2 | > 92 µM (inactive)
NC(=O)c1ncn([C@@H]2O[C@H](CO)[C@@H](O)[C@H]2O)n1 | > 92 µM (inactive)
[Cl][In]([Cl])[Cl] | > 92 µM (inactive)
O=C1c2c(O)cccc2Cc2cccc(O)c21 | > 92 µM (inactive)
NC(=O)N/N=C/c1ccc([N+](=O)[O-])o1 | > 92 µM (inactive)
NCCNCCNCCN | > 92 µM (inactive)
CCCCCCCCCCCCOS(=O)(=O)O | > 92 µM (inactive)
Cc1cc2nc3c(=O)[nH]c(=O)nc-3n(C[C@H](O)[C@H](O)[C@H](O)CO)c2cc1C | > 92 µM (inactive)
O=C1O[C@H]([C@@H](O)CO)C(O)=C1O | > 92 µM (inactive)
COc1ccccc1O | > 92 µM (inactive)

assay: Cell Viability - SK-N-SH (AID 435; calls by dose curve;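 note: potency is the fitted concentration of half-maximal effect; compound exposure lasted 40 h at 37 °C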); settings: SK-N-SH neuroblastoma cell viability qHTS
How it was run: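 Human neuroblastoma line, 40 h exposure at 37 °C, ATP quantified via luciferase luminescence; DMSO and 100 uM tamoxifen define 0 and 100% inhibition for AC50 fitting.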

SMILES | Potency
NCCNCCNCCNCCN | > 92 µM (inactive)
CC12CCC(CC1)C(C)(C)O2 | > 92 µM (inactive)
Cc1c(O)cccc1C(=O)N[C@@H](CSc1ccccc1)[C@H](O)CN1C[C@H]2CCCC[C@H]2C[C@H]1C(=O)NC(C)(C)C | 24.5 µM (active)
CC1(C)[C@@H]2CC[C@@]1(C)C(=O)C2 | > 92 µM (inactive)
NC(=O)c1ncn([C@@H]2O[C@H](CO)[C@@H](O)[C@H]2O)n1 | > 92 µM (inactive)
[Cl][In]([Cl])[Cl] | > 92 µM (inactive)
O=C1c2c(O)cccc2Cc2cccc(O)c21 | > 92 µM (inactive)
NC(=O)N/N=C/c1ccc([N+](=O)[O-])o1 | > 92 µM (inactive)
NCCNCCNCCN | > 92 µM (inactive)
CCCCCCCCCCCCOS(=O)(=O)O | > 92 µM (inactive)
Cc1cc2nc3c(=O)[nH]c(=O)nc-3n(C[C@H](O)[C@H](O)[C@H](O)CO)c2cc1C | > 92 µM (inactive)
O=C1O[C@H]([C@@H](O)CO)C(O)=C1O | > 92 µM (inactive)
COc1ccccc1O | > 92 µM (inactive)

assay: NFAT Signaling Pathway (AID 444); settings: Jurkat NFAT-bla M1, carbachol, beta-lactamase ratio, 5 h; at 17.2 µM (top of the series);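 note: carbachol stimulus at about its EC50 of 1 µM final; % is set by controls: 0 for no effect and ±100 for the full control effect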
How it was run: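 Jurkat cells carrying an NFAT-driven β-lactamase reporter and co-transfected muscarinic M1 receptor were treated with compound plus carbachol (1 uM final, an EC50 level) for 5 h at 37 °C. CCF4 loading followed for 1 h at RT; 460/530 nm ratio gave %activity.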

SMILES | activity change, negative = inhibition
CC[C@H]1CN2CCc3cc(OC)c(OC)cc3[C@@H]2C[C@@H]1C[C@H]1NCCc2cc(OC)c(OC)cc21 | -131% (active)
Cc1ncc([N+](=O)[O-])n1CC(O)CCl (stereo not drawn) | -27.2% (inactive)
Cn1cc[nH]c1=S | -4.58% (inactive)
OCC(O)CN1CCN(c2ccccc2)CC1 (stereo not drawn) | 8.65% (inactive)
C[C@]12CC[C@@H]3c4ccc(O)cc4CC[C@H]3[C@@H]1CCC2=O | -19.8% (inactive)
CC(CN1c2ccccc2Sc2ccccc21)N(C)C (stereo not drawn) | -73.5% (active)
CN1[C@@H]2CC(OC(=O)[C@H](CO)c3ccccc3)C[C@H]1[C@@H]1O[C@@H]12 (stereo partly drawn) | -78.1% (active)
NS(=O)(=O)c1cc2c(cc1C(F)(F)F)NC(Cc1ccccc1)NS2(=O)=O (stereo not drawn) | 0.596% (inactive)
CSc1ccc2c(c1)N(CCC1CCCCN1C)c1ccccc1S2 (stereo not drawn) | -83% (active)
C[C@H](N)[C@H](O)c1cccc(O)c1 | -4.86% (inactive)
CNC(=O)Oc1ccc2c(c1)[C@]1(C)CCN(C)[C@@H]1N2C | 5.79% (inactive)
CN(C)CCCN1c2ccccc2Sc2ccc(Cl)cc21 | -73.6% (active)
Nc1ncnc2c1ncn2[C@@H]1O[C@H](CO)[C@@H](O)[C@H]1O | -4.17% (inactive)
CN(C)CCC=C1c2ccccc2CCc2ccccc21 | -80% (active)
C[C@@H]1C[C@H]2[C@@H]3C[C@H](F)C4=CC(=O)C=C[C@]4(C)[C@@]3(F)[C@@H](O)C[C@]2(C)[C@@]1(O)C(=O)CO | -28.6% (inactive)

assay: Stat Signaling Pathway (AID 446); settings: ME-180 SIE beta-lactamase reporter, IL-6 stimulated, 5 h; at 17.2 µM (top of the series);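 note: ME-180 cervical cancer cells given 40 pM IL-6 alongside compound; SIE-controlled beta-lactamase reporter measured as 460/530 nm FRET emission ratio; % is set by controls: 0 for no effect and ±100 for the full control effect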
How it was run: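 Screening format detects activators and inhibitors alike: ME-180 SIE-bla cells stimulated at 40 pM IL-6 for 5 hrs with compound, then dual-emission beta-lactamase read at 405 nm excitation.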

SMILES | activity, negative = inhibition
CC[C@H]1CN2CCc3cc(OC)c(OC)cc3[C@@H]2C[C@@H]1C[C@H]1NCCc2cc(OC)c(OC)cc21 | -96.7% (active)
Cc1ncc([N+](=O)[O-])n1CC(O)CCl (stereo not drawn) | 0.729% (inactive)
Cn1cc[nH]c1=S | -3.77% (inactive)
OCC(O)CN1CCN(c2ccccc2)CC1 (stereo not drawn) | 10.1% (inactive)
CN(C)CCCN1c2ccccc2CCc2ccccc21 | 2.6% (inactive) and 1.4% (inactive)
C[C@]12CC[C@@H]3c4ccc(O)cc4CC[C@H]3[C@@H]1CCC2=O | -23.3% (inactive)
CC(CN1c2ccccc2Sc2ccccc21)N(C)C (stereo not drawn) | -1.09% (inactive)
CN1[C@@H]2CC(OC(=O)[C@H](CO)c3ccccc3)C[C@H]1[C@@H]1O[C@@H]12 (stereo partly drawn) | 3.51% (inactive)
CN(C)CCOC(C)(c1ccccc1)c1ccccn1 (stereo not drawn) | 5.21% (inactive)
NS(=O)(=O)c1cc2c(cc1C(F)(F)F)NC(Cc1ccccc1)NS2(=O)=O (stereo not drawn) | 1.32% (inactive)
O=C(CCCN1CCN(c2ccccn2)CC1)c1ccc(F)cc1 | -8.71% (inactive)
CCCCOc1cc(C(=O)OCCN(CC)CC)ccc1N | -0.0669% (inactive)
CNCCC(Oc1ccc(C(F)(F)F)cc1)c1ccccc1 (stereo not drawn) | 4.05% (inactive)
C[C@H](N)[C@H](O)c1cccc(O)c1 | 4.65% (inactive)
CC(COc1ccccc1)NC(C)C(O)c1ccc(O)cc1 (stereo not drawn) | 20.7% (inactive)
CC(=O)OCC(=O)[C@@]1(O)CC[C@H]2[C@@H]3CCC4=CC(=O)CC[C@]4(C)[C@H]3C(=O)C[C@@]21C | 11.3% (inactive)
CNC(=O)Oc1ccc2c(c1)[C@]1(C)CCN(C)[C@@H]1N2C | 4.34% (inactive)
CCCc1c(OCCCCc2nn[nH]n2)ccc(C(C)=O)c1O | -12.8% (inactive)
CN(C)CCCN1c2ccccc2Sc2ccc(Cl)cc21 | -1.56% (inactive) and 4.13% (inactive)
CN(C)CCC=C1c2ccccc2CCc2ccccc21 | -2.52% (inactive) and 2.81% (inactive)
C[C@@H]1C[C@H]2[C@@H]3C[C@H](F)C4=CC(=O)C=C[C@]4(C)[C@@]3(F)[C@@H](O)C[C@]2(C)[C@@]1(O)C(=O)CO | -0.0687% (inactive)

Reference: PubChem BioAssay (NCATS)
